# Reference: PubChem BioAssay (NCATS)
# Inconclusive results are not listed. Active and inactive are the calls of the source. Unless noted, calls come from the whole dose curve; as a rule, active = well fitted curve in the direction sought with a large enough effect; inconclusive = small, poorly fitted or top-dose-only effect, or another doubt; inactive = no such curve, though single readings can be large; an effect the other way counts as inactive or inconclusive.
# Assays:
# [1] = qHTS profiling for inhibitors of Plasmodium falciparum proliferation (AID 504749); note: nearly all actives have a fitted effect of over 60% in size; note: potency is the fitted concentration of half-maximal effect;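 for activity, negative = inhibition: 0% = DMSO vehicle and full inhibition = artemisinin control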; settings: P. falciparum in erythrocytes, SYBR Green DNA, 72 h
# Outline: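 Fluorescence of SYBR Green-bound parasite DNA, read at 485/535 nm, served as the growth measure. Infected erythrocytes were cultured with compound 72 h; artemisinin (0.29 uM) and DMSO wells defined the normalization range.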
# [2] = qHTS drug screen for cell cycle checkpoint inhibitors in PARPi-resistant BRCA-mutant ovarian cancer cell lines. (AID 1963452; calls by dose curve); settings: PEO1/OlaR viability, CellTiter-Glo luminescence, 96 h, stronger effect = lower value
# Outline: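 PEO1, PEO4 and PEO1/OlaR ovarian cancer cells, 600 per well, exposed 96 h at 37C to a dilution series. Viability read by CellTiter-Glo luminescence, normalized to DMSO and empty wells; activity summarized as Z-AUC.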
# [3] = KB-3-1 P-gp reporter qHTS against the NCATS DSHEA and TCM libraries (AID 1919975); settings: KB-3-1 parental cells, CellTiter-Glo luminescence viability, 72 h; series mostly up to 26.1 µM; note: 0% is about no effect
# Outline: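 Cell viability qHTS: 500 KB-3-1 cells/well, substances in titration, ~72 h, 37C; luminescent CellTiter-Glo read.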
# [4] = target: Cytochrome P450 1A2 (Homo sapiens) (UniProt P05177); test: qHTS for inhibitors of CYPIA2 against the NCATS DSHEA and TCM libraries (AID 1919976); settings: recombinant CYP1A2 enzyme activity, luminescence; series mostly up to 37 µM;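 note: light from luciferin formed by CYP1A2 from a pro-luciferin substrate; % is set by controls: 0 for no effect and ±100 for the full control effect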
# Outline: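 Furafylline served as the plate control. Compounds met CYP1A2 and pro-luciferin substrate 15 min before NADPH regeneration solution (1x) was added; after 30-45 min at RT, P450-Glo reagent was added for 30 min and luminescence was measured.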
# [5] = qHTS Counterscreen for compound interference against the NCATS DSHEA and TCM libraries (AID 1919978); settings: firefly luciferase detection reagent interference, luminescence;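 note: compounds preincubated with 1 µM D-luciferin or buffer before detection reagent; % of control where 0% means no effect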
# Outline: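 Interference check: test samples were incubated with D-luciferin (final 1 uM) or buffer only for 15 min, room temperature, in a qHTS titration up to 39.8 uM, then developed with detection reagent and read by luminescence.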
# [6] = Dual reporter qHTS for agonist of Pregnane X Receptor (hPXR) against the NCATS DSHEA and TCM libraries: Fluorescence readout (AID 1920058); settings: PXR dual reporter cells; series mostly up to 40 µM; note: 0% is about no effect
# Outline: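 In this qHTS counter-read, reporter-bearing HepG2 cells in charcoal-stripped serum received substances for approximately 24 h before viability was assessed fluorometrically with CellTiter-Fluor.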
# [7] = target: Nuclear receptor subfamily 1 group I member 2 (Homo sapiens) (UniProt O75469); test: Dual reporter qHTS for agonist of Pregnane X Receptor (hPXR) against the NCATS DSHEA and TCM libraries: Luminescence readout (AID 1920059); settings: hPXR dual reporter cells, luciferase luminescence agonist; series mostly up to 40 µM; note: 0% is about no effect
# Outline: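 hPXR-LucHepG2 cells in phenol red-free DMEM with 5% charcoal-stripped FBS, 2000 cells/well, attached 5 h, then exposed 24 h at 37C to compounds; rifampicin as positive agonist control (2.8 nM–92 uM). Luciferase luminescence read.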
# [8] = target: Nuclear receptor subfamily 1 group I member 2 (Homo sapiens) (UniProt O75469); test: Dual reporter qHTS for antagonist of Pregnane X Receptor (hPXR) against the NCATS DSHEA and TCM libraries: Luminescence Readout (AID 1920060); settings: hPXR dual reporter cells, luciferase luminescence, antagonist mode; series mostly up to 40 µM;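 note: HepG2 cells carrying hPXR luciferase reporter stimulated with rifampicin at 2 µM; 0% is about no effect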
# Outline: (§1)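 HepG2 hPXR-Luc, 2000 cells/well, charcoal-stripped FBS medium; 5 h attach; RIF 2 uM final; 24 h 37C/5% CO2; CellTiter-Fluor 1 h, fluor 405/540; ONE-Glo 30 min RT, lum.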
# [9] = Dual reporter qHTS for antagonist of Pregnane X Receptor (hPXR) against the NCATS DSHEA and TCM libraries: Fluorescence Readout (AID 1920061); settings: PXR dual reporter cells, antagonist mode; series mostly up to 40 µM; note: 0% is about no effect
# Outline: as §1
# [10] = qHTS for identification of novel therapeutic agents for treatment of microphthalmiaassociated transcription factor (MiT) renal cell carcinoma (RCC) (AID 1963991; calls by dose curve; note: potency is the fitted concentration of half-maximal effect); settings: CellTiter-Glo, 48 h; for z-score: stronger effect = lower value
# Text: PI: Marston Linehan Ph.D.
# Urologic Oncology Branch, Center for Cancer Research (CCR)
# National Cancer Institute (NCI), National Institute of Health (NIH), Bethesda, Maryland
# MiT-Renal Cell Carcinoma (RCC) is characterized by genomic translocations involving microphthalmia-associated transcription factor (MiT) family members TFE3, TFEB, or MITF. MiT-RCC represents a specific subtype of sporadic RCC that is predominantly seen in young patients and can present with heterogeneous histological features making diagnosis challenging. Moreover, the disease biology of this aggressive cancer is poorly understood and there is no accepted standard of care therapy for patients with advanced disease. Tumor-derived cell lines have been established from human TFE3-RCC providing useful models for preclinical studies. TFE3-RCC tumor derived cell lines and their tissues of origin were characterized by IHC and gene expression analyses. An unbiased high-throughput drug screen was performed to identify novel therapeutic agents for treatment of MiT-RCC. Potential therapeutic candidates were validated in in vitro and in vivo preclinical studies. Mechanistic assays were conducted to confirm the on-target effects of drugs. The results of a high-throughput small molecule drug screen utilizing three TFE3-RCC tumor-derived cell lines identified five classes of agents with potential pharmacological efficacy, including inhibitors of phosphoinositide-3-kinase (PI3K) and mechanistic target of rapamycin (mTOR), and several additional agents, including the transcription inhibitor Mithramycin A. Upregulation of the cell surface marker GPNMB, a specific MiT transcriptional target, was confirmed in TFE3-RCC and evaluated as a therapeutic target using the GPNMB-targeted antibody-drug conjugate CDX-011. […] The results of the high-throughput drug screen and validation studies in TFE3-RCC tumor-derived cell lines have provided in vitro and in vivo preclinical data supporting the efficacy of the PI3K/mTOR inhibitor.
# SEQUENCE No. (e.g., 1, 2, 3, etc.); […] (e.g., Cells, Incubation, Reagent, etc.); VALUE; DESCRIPTION.
# 1; Cells; 3 uL; white, solid-bottom Grenier assay plate.
# 2; Compounds; 23 nL; Kalypsis pin-tool (Wako USA).
# 3; Incubation; 48 hr; 37 C, 5% CO2, 95% humidity.
# 4; Reagent; 3 uL; CellTiter-Glo reagent (Promega).
# 5; Incubation; 15 min; room temperature.
# 6; Detection; Luminescence; ViewLux plate reader (PerkinElmer).
# NOTES (numbers refer to Sequence numbers above)
# 1. Quantitative high-throughput screening (qHTS) of 1912 pharmacologically defined small molecule compounds was conducted on three TFE3-fusion cell lines bearing three different fusion partners (UOK109, UOK124, UOK145). Briefly, 500 cells in complete growth media were plated into white, solid-bottom, 1536-well tissue culture treated plates (Grenier Cat. 789173-F) using a Multidrop Combi cassette dispenser.
# 2. Twenty-three nanoliter of 1912 pharmacologically defined small molecule compounds of the NCATS Mechanism Interrogation PlatE (MIPE) version 4.0 were added to each assay plate using a Pintool Dispenser (Wako) equipped with 1536 pin head.
# 3. Plates were covered with stainless steel gasketed lids and incubated for 48 hours at standard cell culture conditions.
# 4. Viability was assessed by adding 3uL of CellTiter-Glo detection reagent (Promega).
# 5. Plates were covered with gasket lids and incubated for 15 minutes at room temperature.
# 6. Luminescence was measured on a ViewLux plate reader (PerkinElmer). Post-screen data processing used DMSO controls as 100% viability and empty wells as 0% viability and dose response curve fitting was done for all 11 concentrations for each compound.
# [11] = at 28.7 µM (top of the series), parasite line B
# [12] = at 28.7 µM (top of the series), parasite line A
# [13] = measured here: PEO1 parental Z-AUC
# Chain of Nuclear receptor subfamily 1 group I member 2 (Homo sapiens) (O75469 whole entry, looked up): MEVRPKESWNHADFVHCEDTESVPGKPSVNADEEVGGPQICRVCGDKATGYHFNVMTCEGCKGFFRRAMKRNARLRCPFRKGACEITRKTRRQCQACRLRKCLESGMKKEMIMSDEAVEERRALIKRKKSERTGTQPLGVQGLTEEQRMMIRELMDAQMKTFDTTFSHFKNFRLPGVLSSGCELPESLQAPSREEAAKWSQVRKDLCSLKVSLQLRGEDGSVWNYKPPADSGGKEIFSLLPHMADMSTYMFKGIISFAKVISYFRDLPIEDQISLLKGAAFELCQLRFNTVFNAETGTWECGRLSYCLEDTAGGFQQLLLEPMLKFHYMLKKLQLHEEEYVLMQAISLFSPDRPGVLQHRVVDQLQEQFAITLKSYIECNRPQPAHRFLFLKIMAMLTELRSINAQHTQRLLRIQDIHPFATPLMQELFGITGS
# Chain of Cytochrome P450 1A2 (Homo sapiens) (P05177 whole entry, looked up): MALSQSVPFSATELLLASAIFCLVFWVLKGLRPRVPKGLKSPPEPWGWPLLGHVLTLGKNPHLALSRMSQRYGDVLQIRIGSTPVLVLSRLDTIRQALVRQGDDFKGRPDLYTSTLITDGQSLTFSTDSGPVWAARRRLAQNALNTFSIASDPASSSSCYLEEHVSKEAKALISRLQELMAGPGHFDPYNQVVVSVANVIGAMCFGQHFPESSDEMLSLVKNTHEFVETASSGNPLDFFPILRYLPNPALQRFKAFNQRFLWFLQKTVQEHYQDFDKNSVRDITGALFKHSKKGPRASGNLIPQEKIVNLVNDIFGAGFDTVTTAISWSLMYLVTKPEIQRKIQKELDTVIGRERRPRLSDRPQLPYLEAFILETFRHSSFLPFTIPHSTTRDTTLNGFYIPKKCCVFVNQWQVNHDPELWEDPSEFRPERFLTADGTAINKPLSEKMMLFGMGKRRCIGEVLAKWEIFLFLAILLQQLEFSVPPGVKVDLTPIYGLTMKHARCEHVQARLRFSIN
structure (smiles),measurement,setting,value
COP(=O)(OC)C(O)C(Cl)(Cl)Cl (configuration not stated),"activity, negative = inhibition",[1]; [11],2.48% (inactive)
CN1CCc2cc(Cl)c(O)cc2[C@H]2c3ccccc3CC[C@@H]21,"activity, negative = inhibition",[1]; [11],-29.7% (inactive)
CCOC(=O)NC(O)C(Cl)(Cl)Cl (configuration not stated),"activity, negative = inhibition",[1]; [12],5.94% (inactive)
same,"activity, negative = inhibition",[1]; [11],0.346% (inactive)
C[C@@H]1CC[C@H]2[C@@H](C)C(=O)O[C@@H]3O[C@@]4(C)CC[C@@H]1[C@]32OO4,Z-AUC,[2],1.33 (inactive)
same,Z-AUC,[2]; [13],0.931
same,Z-AUC,[2]; measured here: PEO4 Z-AUC,1.15
CCN(CC)CCOC(=O)C(C)(c1ccccc1)c1ccccc1,"activity, negative = inhibition",[1]; [12],-27.7% (inactive)
CC(C)(C)OC(=O)c1ncn2c1[C@@H]1CCCN1C(=O)c1c(Br)cccc1-2,"activity, negative = inhibition",[1]; [12],0.318% (inactive)
same,"activity, negative = inhibition",[1]; [11],11.2% (inactive)
C[C@]12CC[C@H](O)CC1=CC[C@@H]1[C@@H]2CC[C@]2(C)C(=O)CC[C@@H]12,outcome,[3],inactive
same,outcome,[4],inactive
same,max response,[5],-2.96% (inactive)
same,outcome,[6],inactive
same,outcome,[7],inactive
same,outcome,[8],inactive
same,outcome,[9],inactive
same,Z-AUC,[2],1.09 (inactive)
same,Z-AUC,[2]; [13],0.516
same,Z-AUC,[2]; measured here: PEO4 Z-AUC,0.608
C[C@]12CC[C@H]3[C@@H](CC=C4C[C@@H](O)CC[C@@]43C)[C@@H]1CC[C@@H]2O,"activity, negative = inhibition",[1]; [12],1.98% (inactive)
same,"activity, negative = inhibition",[1]; [11],6.49% (inactive)
CC(C)[N+](C)(CCC(C(N)=O)(c1ccccc1)c1ccccc1)C(C)C,"activity, negative = inhibition","[1]; at 12.8 µM (top of the series), parasite line A",-4.63% (inactive)
same,"activity, negative = inhibition","[1]; at 12.8 µM (top of the series), parasite line B",4.79% (inactive)
O=C1NCN(c2ccccc2)C12CCN(CCCOc1ccc(F)cc1)CC2,"activity, negative = inhibition",[1]; [11],-11.5% (inactive)
CN(C)C(=S)SSC(=S)N(C)C,Potency,[1]; parasite line A,2510 nM (active)
same,Potency,[1]; parasite line B,3160 nM (active)
C[N+](C)(C)CCOC(=O)C(O)(c1ccccc1)c1ccccc1,"activity, negative = inhibition",[1]; [12],12.8% (inactive)
same,"activity, negative = inhibition",[1]; [11],7.74% (inactive)
C[C@@H]1C[C@@H]([C@H](O)CC2CC(=O)NC(=O)C2)C(=O)[C@@H](C)C1,Z-AUC,[2],0.13 (inactive)
same,Z-AUC,[2]; [13],-0.0615
same,Z-AUC,[2]; measured here: PEO4 Z-AUC,0.0418
same,Potency,[10]; TFE3-RCC UOK109 viability,46.9 nM (active)
same,z-score,"[10]; TFE3-RCC UOK109 viability, measured here: UOK109 Z-AUC",-2.25
same,z-score,"[10]; TFE3-RCC viability, measured here: UOK124 Z-AUC",-1.12
same,z-score,"[10]; TFE3-RCC viability, measured here: UOK145 Z-AUC",-1.24
C[C@]12Cc3nonc3C[C@@H]1CC[C@@H]1[C@@H]2CC[C@@]2(C)[C@H]1CC[C@]2(C)O,"activity, negative = inhibition",[1]; [11],-29.5% (inactive)
